According to PubChem BioAssay AID1159580 (chemical genetic matrix, 2015):
In all, about 5,500 compounds went through this assay and about 2,000 (36%) were called active. About 18% were inconclusive and are not listed. Rule as the data show it: active = normalized growth mostly below about 0.91 (no sharp cut-off); inconclusive = no clear call, values can overlap the other calls; inactive = mostly above about 0.92. The list shows a part of the results.

Test: chemical genetic growth profiling, strain panel (AID 1159580);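 also: tested at 20 µM; growth read once vehicle control cultures reached saturation at 30 °C; 1 = growth at the plate median or of vehicle wells; lower values mean less growth of the strain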
Conditions: growth OD

Measured: normalized growth

CC(=O)OCC(=O)[C@@]1(O)[C@H](OC(C)=O)CC2C3CCC4=CC(=O)C=C[C@]4(C)[C@@]3(F)[C@@H](O)C[C@@]21C (some centres not stated)
inactive: S. cerevisiae deletion strains, locus YJR066W, strain TOR1, hits give low values 0.935 | S. cerevisiae deletion strains, locus YKL009W, strain mrt4, hits give low values 0.993 | S. cerevisiae deletion strains, locus YKL068W, hits give low values 0.994 | S. cerevisiae deletion strains, locus YKL085W, strain MDH1 (second series), hits give low values 1 | S. cerevisiae deletion strains, locus YKL085W, strain MDH1, hits give low values 1 | S. cerevisiae deletion strains, locus YKL160W, strain elf1, hits give low values 1.02 | S. cerevisiae deletion strains, locus YKL190W, strain CNB1, hits give low values 0.996 | S. cerevisiae deletion strains, locus YKR001C, strain vps1, hits give low values 0.999 | S. cerevisiae deletion strains, locus YKR026C, strain gcn3, hits give low values 0.993 | S. cerevisiae deletion strains, locus YKR091W, strain srl3, hits give low values 0.986 | S. cerevisiae deletion strains, locus YLL001W, strain dnm1, hits give low values 1.03 | S. cerevisiae deletion strains, locus YLL026W, hits give low values 1 | S. cerevisiae deletion strains, locus YLL041C, strain sdh2, hits give low values 0.985 | S. cerevisiae deletion strains, locus YLR027C, strain aat2, hits give low values 1.01 | S. cerevisiae deletion strains, locus YLR039C, strain RIC1, hits give low values 0.995 | S. cerevisiae deletion strains, locus YLR058C, strain SHM2, hits give low values 0.98 | S. cerevisiae deletion strains, locus YLR102C, strain apc9, hits give low values 0.999 | S. cerevisiae deletion strains, locus YLR113W, strain HOG1, hits give low values 0.98 | S. cerevisiae deletion strains, locus YLR221C, strain rsa3, hits give low values 0.956 | S. cerevisiae deletion strains, locus YLR258W, strain gsy2, hits give low values 0.982 | S. cerevisiae deletion strains, locus YLR262C, strain YPT6 (second series), hits give low values 1.01 | S. cerevisiae deletion strains, locus YLR262C, strain YPT6, hits give low values 0.974 | S. cerevisiae deletion strains, locus YLR268W, strain sec22, hits give low values 1.06 | S. cerevisiae deletion strains, locus YLR320W, strain mms22, hits give low values 0.97 | S. cerevisiae deletion strains, locus YLR330W, strain CHS5, hits give low values 0.993 | S. cerevisiae deletion strains, locus YLR342W, strain FKS1 (second series), hits give low values 1.01 | S. cerevisiae deletion strains, locus YLR342W, strain FKS1, hits give low values 1.02 | S. cerevisiae deletion strains, locus YLR357W, strain rsc2, hits give low values 0.974 | S. cerevisiae deletion strains, locus YLR370C, strain arc18, hits give low values 0.99 | S. cerevisiae deletion strains, locus YLR371W, strain rom2, hits give low values 0.983 | S. cerevisiae deletion strains, locus YLR384C, strain iki3, hits give low values 0.996 | S. cerevisiae deletion strains, locus YLR418C, strain cdc73, hits give low values 1 | S. cerevisiae deletion strains, locus YML016C, strain PPZ1, hits give low values 0.996 | S. cerevisiae deletion strains, locus YML032C, strain rad52, hits give low values 1.01 | S. cerevisiae deletion strains, locus YML120C, strain ndi1, hits give low values 1 | S. cerevisiae deletion strains, locus YML124C, strain tub3, hits give low values 0.991 | S. cerevisiae deletion strains, locus YMR058W, strain fet3, hits give low values 0.991 | S. cerevisiae deletion strains, locus YMR078C, strain ctf18, hits give low values 0.987 | S. cerevisiae deletion strains, locus YMR125W, strain sto1, hits give low values 0.983 | S. cerevisiae deletion strains, locus YMR129W, hits give low values 0.967 | S. cerevisiae deletion strains, locus YMR205C, strain PFK2, hits give low values 1.02 | S. cerevisiae deletion strains, locus YMR223W, strain ubp8, hits give low values 0.98 | S. cerevisiae deletion strains, locus YMR231W, strain pep5, hits give low values 1 | S. cerevisiae deletion strains, locus YMR263W, strain SAP30, hits give low values 0.991 | S. cerevisiae deletion strains, locus YMR307W, strain GAS1, hits give low values 1 | S. cerevisiae deletion strains, locus YNL067W, strain RPL9B, hits give low values 0.998 | S. cerevisiae deletion strains, locus YNL071W, strain lat1, hits give low values 0.974 | S. cerevisiae deletion strains, locus YNL183C, strain NPR1, hits give low values 0.949 | S. cerevisiae deletion strains, locus YNL209W, strain ssb2, hits give low values 0.986 | S. cerevisiae deletion strains, locus YNL233W, strain BNI4, hits give low values 0.986 | S. cerevisiae deletion strains, locus YNL248C, strain rpa49, hits give low values 0.937 | S. cerevisiae deletion strains, locus YNL250W, strain rad50, hits give low values 0.985 | S. cerevisiae deletion strains, locus YNL271C, strain bni1, hits give low values 0.997 | S. cerevisiae deletion strains, locus YNL298W, strain CLA4, hits give low values 1 | S. cerevisiae deletion strains, locus YNL307C, strain MCK1, hits give low values 0.998 | S. cerevisiae deletion strains, locus YNL322C, strain KRE1 (second series), hits give low values 0.998 | S. cerevisiae deletion strains, locus YNR049C, strain mso1, hits give low values 0.979 | S. cerevisiae deletion strains, locus YNR052C, strain pop2, hits give low values 1 | S. cerevisiae deletion strains, locus YOL006C, strain TOP1, hits give low values 0.959 | S. cerevisiae deletion strains, locus YOL012C, strain htz1 1.14 | S. cerevisiae deletion strains, locus YOL147C, strain pex11, hits give low values 0.994 | S. cerevisiae deletion strains, locus YOR001W, strain rrp6, hits give low values 1 | S. cerevisiae deletion strains, locus YOR061W, strain CKA2, hits give low values 0.963 | S. cerevisiae deletion strains, locus YOR069W, strain VPS5, hits give low values 0.993 | S. cerevisiae deletion strains, locus YOR070C, strain gyp1, hits give low values 0.989 | S. cerevisiae deletion strains, locus YOR080W, strain dia2, hits give low values 0.997 | S. cerevisiae deletion strains, locus YOR083W, strain WHI5, hits give low values 1.01 | S. cerevisiae deletion strains, locus YOR106W, strain vam3, hits give low values 1.02 | S. cerevisiae deletion strains, locus YOR136W, strain idh2, hits give low values 0.981 | S. cerevisiae deletion strains, locus YOR144C, strain elg1, hits give low values 0.998 | S. cerevisiae deletion strains, locus YOR184W, strain ser1, hits give low values 0.986 | S. cerevisiae deletion strains, locus YOR231W, strain MKK1, hits give low values 0.982 | S. cerevisiae deletion strains, locus YOR265W, strain rbl2, hits give low values 0.982 | S. cerevisiae deletion strains, locus YOR270C, strain vph1, hits give low values 0.973 | S. cerevisiae deletion strains, locus YOR290C, strain snf2, hits give low values 0.952 | S. cerevisiae deletion strains, locus YOR316C, strain cot1, hits give low values 0.993 | S. cerevisiae deletion strains, locus YPL051W, strain arl3, hits give low values 1.01 | S. cerevisiae deletion strains, locus YPL078C, strain atp4, hits give low values 1.02 | S. cerevisiae deletion strains, locus YPL106C, strain sse1, hits give low values 0.982 | S. cerevisiae deletion strains, locus YPL240C, strain hsp82, hits give low values 1 | S. cerevisiae deletion strains, locus YPL256C, strain CLN2, hits give low values 0.969 | S. cerevisiae deletion strains, locus YPR119W, strain clb2, hits give low values 0.998 | S. cerevisiae deletion strains, locus YPR141C, strain kar3, hits give low values 0.982 | S. cerevisiae deletion strains, locus YPR163C, strain tif3, hits give low values 0.985 | S. cerevisiae deletion strains, locus YPR167C, strain met16, hits give low values 0.992 | S. cerevisiae deletion strains, strain wtn01, hits give low values 1 | S. cerevisiae strains, strain wild type, hits give low values 0.983
